# Measurements from PubChem BioAssay (NCI).
# About 83,000 compounds went through this panel and 20% of them were active in at least one assay; those are over-represented in the sample as a whole.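 Each cell line was grown in a 96-well plate and treated with one concentration of compound for 48 hours. Values below 10 were considered active.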 Values without a mark were called inactive. Calls of active or inactive are those of the source.
# Experiments:
# Test in all cases: NCI-60 one-dose screen, 48 h (100 = growth as untreated, 0 = no growth, -100 = all killed)
# Conditions in all cases: 10 µM unless noted
# T-47D breast = test system: T-47D breast
# BT-549 breast = test system: BT-549 breast
# MDA-MB-435 melanoma = test system: MDA-MB-435 melanoma
# SW-620 colon = test system: SW-620 colon
# HCT-116 colon = test system: HCT-116 colon
# HCC-2998 colon = test system: HCC-2998 colon
# KM12 colon = test system: KM12 colon
# MCF7 breast = test system: MCF7 breast
Compound,growth (T-47D breast),growth (BT-549 breast),growth (MDA-MB-435 melanoma),growth (SW-620 colon),growth (HCT-116 colon),growth (HCC-2998 colon),growth (KM12 colon),growth (MCF7 breast)
COc1ccc(/C=C/C(=O)Nc2cc(/C=C\c3cc(OC)c(OC)c(OC)c3)cc(OC)c2OC)cc1OC,6.43% (active),8.93% (active),-35% (active),35.2%,19.2%,55.6%,17.1%,
COc1ccc(/C=C/c2nc(Nc3cccc(NC(C)=O)c3)c3ccccc3n2)cc1,70%,92.1%,85.2%,92.1%,,,83.2%,49.9%
O=C(NO)c1ccc(-n2nc(-c3ccccc3)c3ccccc32)cc1,37.3%,67.2%,84.7%,41.2%,7.64% (active),44.1%,71.8%,
O=C1Nc2cc(-c3ccc(NC(=O)c4ccccc4)cc3)ccc2/C1=C/c1ccc[nH]1,35.7%,89.1%,99.5%,105%,,99.8%,68.7%,8.35% (active)
CC1(C)CC(=O)C2=C(C1)N(c1ccc(F)cc1F)C(N)=C(C#N)C2c1cc(Br)ccc1F (stereo not drawn),110%,106%,101%,89.6%,,107%,88.7%,95%
Cc1ccc(-c2nc3ccccn3c2/C=C2/C(=O)Nc3cc(Cl)ccc32)cc1,74.6%,70.9%,-12.7% (active),49%,,92.2%,31.9%,33.5%
Nc1nc(Nc2ccccc2SSc2ccccc2Nc2nc(N)nc(-c3cccs3)n2)nc(-c2ccsc2)n1,56.2%,86%,98.1%,80.4%,84.9%,111%,67.6%,
COc1ccc(NC(N)=NCCCOc2ccc(F)cc2)cc1,23.2%,67.3%,80.4%,88.6%,,76.3%,84.4%,10.7%
Nc1c(S(=O)(=O)O)cc2c3c(cccc13)C(=O)OC2=O,96%,104%,102%,99.8%,,102%,92.5%,94.8%
O=C1Nc2ccccc2/C1=C\c1c(-c2ccccc2)nc2ccccn12,38.1%,45.3%,-42% (active),21.2%,,107%,23.3%,19.6%
CCCCN1C=CCN(CCCC)C1,6.14% (active),56.9%,6.59% (active),73.4%,,,22.9%,32.5%
CCOC(=O)Oc1c(OC)cc(C(=O)c2ccc(OC)c(OC(=O)CCl)c2OC)cc1OC,36.2%,42.4%,-35.9% (active),21.9%,,43.3%,21.9%,16.6%
N#CC(C(=O)/C(=N/NC(=O)c1ccccc1O)C(C#N)c1ccccc1)c1ccccc1 (stereo not drawn),24.9%,44.2%,24.1%,80.2%,,85.9%,46.5%,55.3%
CC(=O)CCC(=O)OCc1cc(=O)c(O)co1,111%,102%,106%,97%,,,93.5%,99%
COc1cc2nc(-c3ccc(Cl)cc3)cc(OCCCN3CCCCC3)c2cc1OC,35.4%,40.9%,-22.5% (active),40.8%,,67.7%,44.6%,45.8%
COc1cc(CC(=O)n2ncc3ccc(N)cc32)cc(OC)c1OC,76.2%,91.3%,65.3%,104%,,105%,82.6%,87.5%
Nc1c(C(=O)Nc2ccnc3ccccc23)sc2nc3c(cc12)CN(Cc1ccccc1)CC3,38.5%,30.8%,73.6%,95.3%,,103%,79.7%,68.9%

Compound,growth (T-47D breast),growth (BT-549 breast),growth (MDA-MB-435 melanoma),growth (SW-620 colon),growth (HCT-116 colon),growth (HCC-2998 colon),growth (KM12 colon),growth (MCF7 breast)
COc1ccc(OC)c(-c2cc(-c3ccc(Cl)cc3)c3c(N)c(C(=O)c4ccc(Cl)cc4)sc3n2)c1,87.2%,84.1%,107%,112%,95.7%,100%,100%,
CCOC(=O)c1cc(C(=O)c2cc(OC)cc(OC)c2)n2ccc3ccccc3c12,95%,74.7%,99.5%,102%,,108%,100%,99.2%
Cc1nc2sccn2c1-c1nc2sccn2c1/C=C1/C(=O)Nc2ccccc21,27.6%,36%,-63.8% (active),9.78% (active),,66.8%,12.5%,10.6%
NNC(=O)c1ccc(-n2nc(-c3ccccc3)c3ccccc32)cc1,38.1%,73.6%,93.9%,95.5%,82.2%,54.8%,94.8%,
C=C(C)[C@@H]1CC[C@]2(C(=O)N3CCN(C)CC3)CC[C@]3(C)[C@H](CC[C@@H]4[C@@]5(C)C/C(=C/c6cccnc6)C(=O)C(C)(C)[C@@H]5CC[C@]43C)[C@@H]12,54.2%,83.2%,69.4%,48.1%,,77.5%,54.7%,27.2%
NC(=O)Nc1ccc(-n2cnc3cc(-c4ccc(O)cc4)ccc32)cc1,59.7%,88.2%,96.8%,114%,,110%,21.8%,93.7%
Cc1c(C(=O)NCCC(=O)NO)sc2ncnc(Nc3ccc(NC(=O)Nc4cccc(C(F)(F)F)c4)cc3)c12,101%,137%,103%,104%,108%,112%,100%,
CCOC(=O)c1nc2c3ccccc3ccn2c1C(=O)OCC,98.2%,103%,105%,,,103%,100%,95.9%
CNC(=O)c1cccc(Cn2nc(C)c(NC(=O)c3ccc(COc4ccc(C(F)(F)F)cc4C)cc3)c2C)c1,6.16% (active),19.7%,36.2%,77.3%,29.2%,68.5%,61.7%,
CNC(=O)c1cccc(Cn2nc(C)c(NC(=O)c3ccc(COc4ccc(C(F)(F)F)cc4C)cc3)c2C)n1,7.54% (active),22.1%,,81.8%,24.4%,61.7%,65.4%,21.7%
Cn1ccnc1C(=O)/C=C/c1ccc(CC(=O)Nc2ccc(F)cc2)cc1,28.8%,23.6%,19.7%,10.1%,4.94% (active),85.4%,6.52% (active),
N/C(=N\C(N)=N\c1nc2ccccc2s1)c1ccnc(Br)c1,54.3%,41.9%,-25.2% (active),13.5%,20.2%,70.3%,23.9%,
CCN(CC)CCOc1ccc(NC(=O)C(C(C)C)N2C(=O)/C(=C/c3ccc(Br)cc3)SC2=S)cc1 (stereo not drawn),93.1%,110%,97%,41.9%,-24.8% (active),73%,99.4%,
COc1cc2c(c(OC)c1OC)CCC(c1cccc(NC(=O)c3cccc(Br)c3)c1)O2 (stereo not drawn),72.5%,103%,87.4%,93.2%,72.2%,99.7%,95.2%,
Cc1cc2nc3c4ccc(Br)cc4n(CCN(C)C)c3nc2cc1C,21.6%,57.5%,18.3%,0.693% (active),9.24% (active),,23.8%,
CC(=O)O[C@H]1Cc2c([nH]c3ccccc23)[C@@H](c2ccc(Cl)cc2)N1C(=O)CCNC(C)(C)C,74.3%,53.7%,70%,61.1%,20.8%,60.3%,66.6%,
Oc1ccc(OCCOc2ccc(O)cc2)cc1,72.5%,54.7%,47.2%,50.2%,55.9%,47.1%,29.2%,
